Source: PubChem BioAssay (National Center for Advancing Translational Sciences (NCATS))
This is a sample that favours compounds with a hit; in the whole collection about 2.7% have one here.
NTMT1 inh – Primary qHTS for Inhibitors of N-terminal methyltransferase 1 (NTMT1): MTaseGlo Assay. Potency, µM (highest dose often 114 µM), inactives show top-dose activity change, negative = inhibition, actives largely listed as inhibitors. N-terminal Xaa-Pro-Lys N-methyltransferase 1 (Homo sapiens), Q9BV86. NTMT1 MTase-Glo SAH luminescence, purified enzyme. AID 1645870, 2021. 2.5% of 59,000 active;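 further: plate controls were DMSO vehicle for no effect and no enzyme for full effect; nearly all actives have a fitted effect of over 65% in size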
Target sequence (Q9BV86 whole entry, looked up): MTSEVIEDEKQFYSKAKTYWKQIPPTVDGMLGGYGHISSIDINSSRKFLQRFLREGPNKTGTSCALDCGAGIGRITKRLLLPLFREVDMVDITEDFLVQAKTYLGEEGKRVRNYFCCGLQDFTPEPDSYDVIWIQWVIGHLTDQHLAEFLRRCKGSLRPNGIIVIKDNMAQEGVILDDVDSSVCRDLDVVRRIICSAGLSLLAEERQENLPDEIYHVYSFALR
GALC G270D up – A Novel Cell-Based Assay to Identify Small Molecules for B -Galactocerebrosidase; P54803; 145M-Twi-hGALC-G270D cells (Twitcher mouse brain line with human GALC G270D), HMU-beta-Gal fluorescence, 48 h; Potency, µM (doses to about 57.5 µM), most hits filed as activators; 0.1% of 45,000 active; further: 0% is about no effect; nearly all actives have a fitted effect of over 65% in size
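Fluorogenic HMU-b-Gal hydrolysis (0.1 mM final, pH 5.2 citrate-phosphate with 1 mg/mL sodium taurocholate; carbonate stop buffer) measures mutant GALC activity after compound treatment of live 145M-Twi Twitcher brain cells stably carrying human GALC-G270D, with wild-type GALC line alongside; activation sought.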
HTT-AS promoter – Primary qHTS for Identification of Small Molecule Activators of Huntingtin-Antisense Promoter Activity. 0.24% of 48,000 active. HEK293 HTT-AS promoter firefly luciferase reporter, 24 h; response scale: percent change from vehicle, -100% = no light. Potency, µM (top dose mostly 57.5 µM), for inactives: top-dose activity change, positive = activation, most hits filed as activators; further: nearly all actives have a fitted effect of over 55% in size
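HEK293 cells carrying firefly luciferase reporters were seeded at 2,500 per well in Opti-MEM and cultured for 24 h. They were then treated with compounds at up to 57.5 uM final for 24 h at 37 degrees C before Dual-Glo luminescence readout.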
HTT promoter inh – Primary qHTS for Identification of Small Molecule Inhibitors of Huntingtin Promoter Activity; HEK293 HTT promoter firefly luciferase reporter, 24 h; 0.93% of 48,000 active; AID 1508623, 2021; Potency, µM (highest dose often 57.5 µM), for inactives: at the top dose activity change, negative = inhibition, hits mostly inhibitors; further: nearly all actives have a fitted effect of over 50% in size
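Luminescence was read after Dual-Glo reagent and a 10 min room-temperature incubation. Values were normalized to vehicle (0% activity) and zero RLU (-100% activity). Reporter HEK293 cells had been exposed to compounds (up to 57.5 uM final) for 24 h.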
The depositor's hits bear a star; i = inactive; u = inconclusive; x = not tested or not shown; ! = a repeat was not active; [ ] = another dose, or the depositor's remark. The call rests on the fitted dose curve; in most records, active means well fitted curve in the direction sought with a large enough effect; inconclusive means small, poorly fitted or top-dose-only effect, or another doubt; inactive means no such curve, though single readings can be large; an effect the other way counts as inactive or inconclusive. Potency means the concentration at half of the fitted maximal effect.

SMILES | NTMT1 inh | GALC G270D up | HTT-AS promoter | HTT promoter inh
COC(=O)c1c(C)oc2ccc(N(C(=O)c3ccncc3)S(=O)(=O)c3cc(C)c(C)cc3C)cc12 | 14.3% | i | -59.8% | 12.6µM*
O=C(O)Cn1nnc(-c2ccc(CN(CCCCOc3ccc(CN4CCCC4)cc3)CCc3ccccc3)cc2)n1 | -6.4%[57.5 µM] | x | x | x
O=C(O)c1ccnc2cc(C(OCC3CCC(F)(F)CC3)c3ccccc3Cl)[nH]c12 (stereo unspecified) | 16.0%[57.5 µM] | x | x | x
CCc1ccc(NC(=O)c2ccc(F)c(S(=O)(=O)N3CCC4(CC3)OCCO4)c2)cc1 | -6.4% | i | -24.8% | 15.8µM*
COc1ccc(CNC(=O)Cc2c(C)c3cc4c(C)coc4c(C)c3oc2=O)cc1OC | -7.5% | i | -7.6% | -4.9%
Cc1c(C(=O)OCc2ccco2)[nH]c2c1C(=O)CC(c1ccco1)C2 (stereo unspecified) | -21.7%[57.5 µM] | x | x | x
CC(=O)Nc1sc2c(c1-c1ccc(N(C)C)cc1)CCNC2 | 14.1µM* | x | x | x
Cc1cc(O[C@@H](CCC(F)(F)F)c2ccc(C(=O)NCCC(=O)O)cc2)cc(C)c1-c1ccc(C(C)(C)C)cc1 | 31.6µM* | x | x | x
CN(CC(=O)N(Cc1ccc(C2CCCCC2)cc1)c1ccc(C(=O)O)c(O)c1)S(=O)(=O)c1c(F)c(F)c(F)c(F)c1F | 31.6µM* | x | 19.9% | 32.2%
CC(C)c1ccc(-n2ncc3c(=O)n(CC(=O)Nc4cc(F)ccc4Cl)cnc32)cc1 | -0.1%[57.5 µM] | x | x | x
O=C(CNC(=O)C1CCCCC1)OC(C(=O)c1ccccc1)c1ccccc1 (stereo unspecified) | 89.1µM* | x | x | x
C/C=C1/[C@H](O[C@@H]2O[C@H](CO)[C@@H](O)[C@H](O)[C@H]2O)OC=C(C(=O)OC)[C@H]1CC(=O)OCCc1ccc(O)c(O)c1 | -7.0%[29.8 µM] | x | x | x
CC/C(=C(/c1ccc(O)cc1)c1ccc(OCCNC)cc1)c1ccccc1 | 11.2µM* | x | x | x
COc1ccc(NC(=O)c2c(NC(=O)COc3ccccc3)sc3c2CCCCC3)cc1 | 4.4% | i | -5.4% | -5.8%
CS(=O)(=O)N1CCc2cc(C(=O)NCCc3ccccc3)ccc21 | 15.1% | i | 3.16µM* | 47.4%
CNCCCOc1cc(F)c(-c2c(Cl)nc3ncnn3c2N[C@@H](C)C(F)(F)F)c(F)c1 | 28.2µM* | x | x | x
CCOc1ccccc1CC1C(=O)Nc2ccc(Br)cc21 (stereo unspecified) | u | i | -61.0% | 17.8µM*
CCOc1ccc(-c2nnc(SCC(=O)Oc3ccccc3)o2)cc1 | 13.0% | i | -89.5% | 2.82µM*
CCCCCCCCCCCCCCCCCCNC(=O)OC1CCN(C(=O)OC[C@H](COC(=O)N(Cc2cccc[n+]2CC)C(=O)c2ccccc2OC)OC)CC1 | 50.1µM* | i | -38.8% | u
CCCS(=O)(=O)c1c(S(=O)(=O)CCC)c2cc(C(C)(C)C)ccn2c1C(=O)c1ccc(OC)c(OC)c1 | -21.4% | i | -21.4% | -22.4%
CC(C)c1ccc(NC(=O)N2CCN(c3ccc(Cl)c(Cl)c3)CC2)cc1 | 6.3% | i | -41.5% | 31.6µM*
Cc1nc2c3ccccc3nc(NNC(=O)CCC(=O)N3CCN(c4cccc(C(F)(F)F)c4)CC3)n2n1 | 3.1% | i | -26.8% | u
Cc1ccccc1NC(=O)c1c(NC(=O)C(F)(F)F)sc2c1CCCCC2 | -5.9% | i | -96.1% | 2µM*
Cc1ccc(NC(=O)N2CCN(c3ccc(Cl)c(Cl)c3)CC2)cc1 | 1.3% | i | -31.0% | u
CCC(=O)N1c2ccccc2CC1C(=O)NCCCN1CCN(c2ccc(F)cc2)CC1 (stereo unspecified) | 89.1µM* | i | -2.9% | -2.5%
Cc1cccc(C(=O)Nc2sc3c(c2C(=O)Nc2ccccc2)CCC3)c1 | -4.7% | i | -12.5% | -8.4%
CC1(C)C2CCC1(C)C(OC(=O)C(O)(CC(=O)O)CC(=O)O)C2 (stereo unspecified) | -14.6%[29.8 µM] | x | x | x
CCOC(=O)c1c(C)n(-c2ccccc2)c2ccc(OC(=O)c3cccc(Cl)c3)cc12 | 17.8% | i | -4.5% | 2.2%
